D3 antag = qHTS of D3 Dopamine Receptor Antagonist: qHTS; D(3) dopamine receptor (Homo sapiens), P35462; D3R cells, DiscoveRx beta-arrestin luminescence, antagonist mode; active compounds read low; max response, negative = inhibition, %; 2.5% of 360,000 active; AID 652054, 2013; in the data active = max response below about -50%; inconclusive = no clear call, values can overlap the other calls
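Cells expressing the human receptor were seeded at 1500 cells/well, incubated overnight at 37 degrees C in 5% CO2, then exposed to library compounds with dopamine controls for 90 minutes at 37 degrees C before luminescent detection.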
D1 agonist = Allosteric Agonists of the Human D1 Dopamine Receptor: qHTS; activation, % at 2 µM; 1% of 360,000 active; AID 504660, 2011; D(1A) dopamine receptor (Homo sapiens), P21728; HEK293 T-REx D1 cells, calcium flux, agonist mode; in the data active = activation above about 30%
Target sequence (P21728 whole entry, looked up): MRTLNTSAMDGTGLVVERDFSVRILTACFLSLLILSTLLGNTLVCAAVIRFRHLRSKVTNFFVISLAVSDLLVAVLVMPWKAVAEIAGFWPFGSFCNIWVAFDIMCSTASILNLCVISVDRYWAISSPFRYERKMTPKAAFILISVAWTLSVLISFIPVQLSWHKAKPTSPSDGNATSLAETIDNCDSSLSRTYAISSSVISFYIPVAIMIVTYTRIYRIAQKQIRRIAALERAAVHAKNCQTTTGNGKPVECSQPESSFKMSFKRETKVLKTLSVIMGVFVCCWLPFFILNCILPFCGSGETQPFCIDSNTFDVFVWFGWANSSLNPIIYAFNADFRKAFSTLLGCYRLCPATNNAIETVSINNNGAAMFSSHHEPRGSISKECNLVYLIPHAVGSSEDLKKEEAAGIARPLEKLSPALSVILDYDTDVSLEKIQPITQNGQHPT
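Agonism was scored from calcium flux recorded over 180 s (1 read/s) after pintool compound addition, following a 10-cycle baseline. Cells were inducible force-coupled HEK293 TREx D1, plated overnight at 30 C and loaded with no-wash calcium dye.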
DRD3 agonist = qHTS of D3 Dopamine Receptor Agonist: qHTS | D3R DiscoveRx beta-arrestin cells, luminescence, 90 min | max activation, % | 0.58% of 410,000 active | D(3) dopamine receptor (Homo sapiens), P35462; in the data active = max activation above about 30%
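Cells at 1500/well, incubated overnight, then treated with pinned compounds (dopamine as control) for 90 min at 37 degrees C. DiscoveRx reagent added for 30 - 60 minutes at room temperature; luminescence read.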
D1 PAM = Potentiators of Human D1 Dopamine Receptor: qHTS; potentiation, % at 10 µM; HEK293 TREx D1 cells, calcium flux, dopamine EC20 potentiation; D(1A) dopamine receptor (Homo sapiens), P21728; 0.036% of 360,000 active; in the data active = potentiation above about 30%
D1 antag = Antagonist of Human D 1 Dopamine Receptor: qHTS. D(1A) dopamine receptor (Homo sapiens), P21728. HEK293 TREx D1 cells, calcium flux, dopamine EC80; active compounds read low. activity change, negative = inhibition, % at 10 µM. 3.2% of 360,000 active. AID 504652, 2011; in the data active = activity change below about -30%
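Allosteric or orthosteric antagonism assessed as attenuation of the calcium response to EC80 dopamine, added 180 s after compound, in induced HEK293 Trex D1 cells loaded with no-wash calcium dye.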
Hits are given with their value; – = inactive; ? = inconclusive; · = no result given; ! = not active in a repeat. Compounds with a hit are over-represented: about 6% of the library has one in this group of screens.

SMILES	D3 antag	D1 agonist	DRD3 agonist	D1 PAM	D1 antag
CCc1ccc(NC(=O)CN2CCc3ccccc3C2)cc1	-65	–	–	–	–
COC(=O)c1ccccc1NC(=O)CCS(=O)(=O)c1ccc(Br)s1	-52.0	–	–	–	–
O=C(O)c1nn(Cc2nc3ccccc3o2)c(=O)c2ccccc12	–	–	–	·	-77
NC(=O)C1CCN(Cc2nc(-c3ccccc3)no2)CC1	–	–	34.0	–	–
CC(C)c1ccc(CN(C)C(=O)c2ccc(S(=O)(=O)NCc3ccco3)cc2)cc1	–	–	–	–	-30.4
O=C(Nc1ccc(OC(F)(F)F)cc1)C(NS(=O)(=O)c1cccc2nsnc12)c1ccccc1 (centres undefined)	·	–	–	–	–
O=Nc1c(-c2c(O)[nH]c3cc(Br)ccc23)[nH]c2ccccc12	–	–	–	–	-57
CCN(N=O)[C@@H](Cc1ccccc1)CN(N=O)[C@@H](Cc1ccccc1)CN(C)N=O	–	–	32	–	–
CO[C@@H]1[C@@H](O[C@@H]2O[C@H](C)[C@@H](O[C@H]3C[C@@](C)(O)[C@@H](OC(=O)CC(C)C)[C@H](C)O3)[C@H](N(C)C)[C@H]2O)[C@@H](CC=O)C[C@@H](C)C(=O)/C=C/C2OC2C[C@@H](C)OC(=O)C[C@H]1OC(C)=O (some centres undefined)	·	·	–	·	·
Cc1cccc(/C=N\NC(=O)c2csnn2)c1	-91.4	–	–	–	–
CCOC(=O)c1c(NC(=O)CSc2ncccn2)sc2c1CCN(Cc1ccccc1)C2	-81	–	–	–	-78
Fc1ccccc1N1CCN(CC2CC3C=CC2C3)CC1 (centres undefined)	-71.2	–	–	–	–
Cc1ccc(CC(=O)N2CCN(c3ccc([N+](=O)[O-])cc3)CC2)cc1	–	–	–	–	-42
COc1cc(NC(=O)Cn2nc(C(F)(F)F)c(Br)c2C)cc([N+](=O)[O-])c1	–	–	–	–	-34.1
CCc1ccc(NC(=O)CSC2=Nc3ccccc3C3=NC(CCC(=O)NCc4ccccc4OC)C(=O)N23)cc1 (centres undefined)	·	–	–	–	–
O=C(Nc1ccc(F)cc1)c1ccc(-n2cnc3cccnc32)cc1	·	–	–	–	–
Cc1ccccc1-c1nc(CS(=O)(=O)CC(=O)NCCCc2ccccc2)c(C)o1	·	–	–	–	–
CCOc1cc(/C=C2/NC(=O)N(Cc3ccccc3F)C2=O)ccc1O	–	–	–	–	–
Cc1ccc(C)c(Nc2cc(C(=O)NCCCN(C)C3CCCCC3)c3ccccc3n2)c1	·	53.5	–	–	-34.0
CCN(Cc1ccccc1)Cc1ccc(OCc2ccccc2)cc1	-84.1	–	–	–	–
NC(=S)n1[nH]c(-c2ccc([N+](=O)[O-])cc2)c(N=Nc2ccccc2[N+](=O)[O-])c1=O	–	–	–	–	-51.4
CN1C(=O)CC(C)(c2ccccc2)C1=O (centres undefined)	·	·	–	·	·
CCOC(=O)C1(C)C=C(Nc2cccc(C)c2)C(=O)N1c1ccccc1 (centres undefined)	·	–	–	–	–
O=C(NCc1ccccn1)c1cc2cc(Br)ccc2oc1=O	–	–	–	–	-68
O=C(NC1CC(=O)N(c2ccc(F)cc2)C1)C1CCCC1 (centres undefined)	·	–	–	–	·
SMILES	D3 antag	D1 agonist	DRD3 agonist	D1 PAM	D1 antag
O=C(NCCCN1CCN(c2cccc(Cl)c2)CC1)Nc1ccccc1C(F)(F)F	·	32	–	–	-55
C/C(=N\Nc1ccc([N+](=O)[O-])cc1)c1ccc(O)cc1	–	37.2	–	–	–
CC1(c2ccccc2)NC(=O)N(CC(=O)Nc2ccc3c(c2)OCO3)C1=O (centres undefined)	–	–	–	–	–
Cc1ccc(C(=O)NN2C(=O)/C(=C/c3cn(C)c4ccccc34)SC2=S)cc1	–	65.0	–	–	–
O=C(O)CCC(=O)Nc1nnc(C(F)(F)F)s1	–	–	–	–	–
Cc1cc(Cl)ccc1NC(=O)CN1CCCC1	–	–	–	–	–
CCOc1ccc(OCC)c(NC(=O)c2cc(S(=O)(=O)N3CCCC3)cn2C)c1	·	–	–	–	–
CN(C)CC/C=C1\c2ccccc2COc2ccccc21	-77	–	–	–	-79
CC1(Oc2ccc(CC#N)cc2)CCN(Cc2ccccc2OC(F)F)C1 (centres undefined)	–	·	–	·	·
CCCOc1ccc(C(=O)NC(=S)NNC(=O)c2c(-c3ccccc3)noc2C)cc1	–	207	–	–	–
CCN(CC)c1sc(S(=O)(=O)c2ccccc2)nc1S(=O)(=O)c1ccc(C)cc1	·	–	–	–	–
Cc1ccc(S(=O)(=O)NCCc2cn3ccsc3n2)c(C)c1	·	–	–	–	–
CCN(CC(=O)Nc1cc(Cl)ccc1C)C(=O)CCS(=O)(=O)c1ccc(Cl)cc1	–	–	–	–	–
O=C(NCC(c1ccc(F)cc1)N1CCOCC1)c1nn(-c2ccccc2)c(=O)c2ccccc12 (centres undefined)	-83.4	–	–	·	–
Cc1ccc(CN2CCN(Cc3cc(=O)c4ccccc4[nH]3)CC2CCO)o1 (centres undefined)	–	–	–	–	–
Cc1ccc(NC(=O)CN2C(=O)c3ccccc3Sc3ncccc32)c(C)c1	·	–	–	–	–
COC(=O)c1sc2cccc(F)c2c1S(=O)(=O)NCc1ccc(Cl)cc1	·	–	–	–	–
COc1ccc(Sc2nnc(Cc3ccccc3)c3ccccc23)cc1	?	–	–	–	–
CCCCn1c(CN(C)Cc2ccccc2)nc2c1c(=O)n(C)c(=O)n2C	–	–	–	–	–
COc1ccc(C(c2c(NC(C)=O)sc3c2CCCC3)N2CCN(CCO)CC2)cc1OC (centres undefined)	–	–	–	–	–
CC1CCCN(C(=O)CSc2c3c(nc4cc(Cl)ccc24)CCCC3)C1 (centres undefined)	·	–	–	–	–
Cc1cc(C)n(-c2nc3ccccc3nc2Nc2ccc(Cl)c(Cl)c2)n1	·	–	–	–	–
CN1C(=CC=C2C=C(I)C(=O)C(I)=C2)C(C)(C)c2ccccc21	–	–	–	–	-42
Cc1ccc(C)c(OCCCCN2CCNCC2)c1C	–	–	–	–	–
Cc1oc2ncn(C)c(=O)c2c1C(=O)N(C)c1ccccc1F	·	–	–	–	–
CCc1ccc(CN2CCN(C(=O)c3ccco3)CC2)cc1	–	–	69	–	–
Cc1ccccc1Nc1ncnc2c1c(-c1ccccc1)cn2-c1ccc(F)cc1	·	–	–	–	-34
O=C(COC(=O)c1cnccn1)c1ccc(C2CCCCC2)cc1	–	–	–	–	–

Bioassay records: PubChem BioAssay, National Center for Advancing Translational Sciences (NCATS)
